Shown is part of a subset that was picked to be rich in hits.
SF1 inhibitor – inhibitors of human SF-1, primary screen, cell-based, CHO-K1, Gal4-SF-1 LBD, luciferase luminescence; CHO-K1 Gal4-SF-1 LBD luciferase reporter; inhibition, % at 10 µM; Steroidogenic factor 1 (Homo sapiens), Q13285; 65,000 compounds, 0.55% hits; AID 525, 2006;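 active = inhibition above the mean inhibition of all tested compounds plus 3 SD, cut at about 48% in these data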
Target sequence (Q13285 whole entry, looked up, the tested form may be a part): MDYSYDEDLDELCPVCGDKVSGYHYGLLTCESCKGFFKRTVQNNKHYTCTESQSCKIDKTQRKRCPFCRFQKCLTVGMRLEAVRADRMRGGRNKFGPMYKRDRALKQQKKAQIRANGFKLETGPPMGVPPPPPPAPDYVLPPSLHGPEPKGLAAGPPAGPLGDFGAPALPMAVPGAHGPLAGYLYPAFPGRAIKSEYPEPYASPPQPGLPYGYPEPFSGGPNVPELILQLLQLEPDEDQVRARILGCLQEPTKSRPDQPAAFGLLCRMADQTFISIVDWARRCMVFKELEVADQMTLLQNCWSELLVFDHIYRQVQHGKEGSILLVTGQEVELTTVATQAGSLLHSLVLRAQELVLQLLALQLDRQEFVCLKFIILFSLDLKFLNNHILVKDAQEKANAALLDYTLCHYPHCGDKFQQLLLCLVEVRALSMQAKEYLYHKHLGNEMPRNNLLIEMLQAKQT
Each line names hits and unclear results; the compound was inactive in the other large screens.

CC(C)N(C=O)C1(C(=O)NC2CCCCC2)CCCCC1	none
Cc1ccc(-c2noc(CCCC(=O)N3CCOCC3)n2)cc1	none
Cc1ccc(-n2c(=O)cc(N3CCCCCC3)[nH]c2=O)cc1	none
Cc1c(NC(=O)CCC2CCCCC2)c(=O)n(-c2ccccc2)n1C	none
CC1CCN(c2nc3ccc(C(=O)O)cc3s2)CC1	SF1 inhibitor 93.7
O=C(c1cccc(COc2ccc(Cl)cc2Cl)c1)N1CCN(c2ccccn2)CC1	none
CC(=O)c1ccc(OCC(O)CN2CCN(Cc3ccc4c(c3)OCO4)CC2)cc1 (configuration not stated)	none
CCN1C(=O)c2ccccc2S(=O)c2ccc(C(=O)NCCCN3CCCC3=O)cc21 (configuration not stated)	none
O=C(CN1CCC(O)(c2ccc3c(c2)OCO3)CC1)N1CCOCC1	none
Cc1ccc(NC(=O)NC2CCCCC2)cc1Cl	none
Cc1cc(C(=O)CSc2nnnn2C)c(C)n1-c1cccc(F)c1	none
O=C1c2ccccc2NC(c2cnc3ccccc3n2)N1O (configuration not stated)	none
CCOC(=O)C1CCN(c2cc(=O)n(C3CCCCC3)c(=O)[nH]2)CC1	none
COc1ccc(C(=O)Nc2cccc(OC)c2)cc1	none
O=C(O)C1CC=CCC1C(=O)Nc1ccc(S(=O)(=O)N2CCCc3ccccc32)cc1 (configuration not stated)	none
CCC(CC)c1nc(NCCC(=O)O)c2ccccc2n1	none
CN(C)CCN1C(=O)C(=O)/C(=C(/O)c2ccccc2)C1c1ccccc1F (configuration not stated)	none
Cc1cccn2c(=O)c3cc(C#N)c(=NC(=O)c4ccc5c(c4)OCO5)n(CC(C)C)c3nc12	none
COc1ccc(-c2nc(CS(=O)CC(=O)N3CCCC3)c(C)o2)cc1 (configuration not stated)	none
CCCc1cc(=O)n2[nH]c(-c3ccc(Br)cc3)cc2n1	none
COc1ccccc1-n1nnnc1SCC(=O)Nc1cc(C)on1	none
COc1ccc(OCc2ccc(C(=O)O)cc2)cc1	none
O=C(NC1=NCCS1)C1COc2ccccc2O1 (configuration not stated)	SF1 inhibitor 65.5
COc1cc(C2NC(=O)NC(O)(C(F)(F)F)C2C(C)=O)cc(OC)c1OC (configuration not stated)	none
O=C(C1CCCCC1)N1CCN(c2ncccn2)CC1	none
CC(C)OC(=O)Cn1c(=O)oc2ccccc21	none
COc1ccc2c(c1)CCc1c(C(=O)NCCN3CCOCC3)noc1-2	none
Cc1oc2cc3c(C(=O)OCCN(C)C)c(C)oc3cc2c1C(=O)OCCN(C)C	SF1 inhibitor 79
CCOc1ccc(-c2noc(CCC(=O)O)n2)cc1	SF1 inhibitor 53
COc1ccc(C)cc1NC(=O)C1CCCN(S(=O)(=O)c2c(C)noc2/C=C/N(C)C)C1 (configuration not stated)	none
O=C(NCc1ccccn1)c1ccc2ccccc2n1	none
Fc1ccc2[nH]c3c(N4CCN(c5ccccc5)CC4)ncnc3c2c1	SF1 inhibitor 60
O=C(NCC(=O)N(Cc1cccs1)C(C(=O)NC1CCCC1)c1ccco1)c1cccs1 (configuration not stated)	none
COCCCN(C(C)=O)c1nc(-c2ccc(OC)cc2)cs1	none
CCOC(=O)C(NC(=O)c1ccccc1)=C1CCCCC1	none
CCN(CC)c1ccc2c(c1)OC(N)=C(C#N)C2c1cccnc1 (configuration not stated)	SF1 inhibitor 65
CCOc1ccc(-n2cc(C(=O)N3CCN(C)CC3)c3cc(OC)c(OC)cc3c2=O)cc1	none
COc1ccc2nc(NC(=O)CN(c3ccc(C)cc3)S(=O)(=O)c3c(C)nn(C)c3C)sc2c1	none
CC(=O)Nc1ccc(-n2c(C)c(C(C)=O)c(C(C)=O)c2C)cc1	none
CCn1cc(Br)c(C(=O)Nc2ccc(F)c(Cl)c2)n1	none
CC1=CC(C)=Nc2ccc(C)cc2N1	none
CCCc1nc(-c2ccc(-c3ccc(F)cc3)cc2)no1	none
CCOc1cc2[nH]c(=O)n(CC3CCC(C(=O)NC4CCCCC4)CC3)c(=O)c2cc1OCC (configuration not stated)	none
CC(C)(CC(=O)O)Cc1nc(-c2ccc(Cl)cc2)no1	none
c1ccc(-c2noc(-c3cccc4ccccc34)n2)cc1	none
Cc1ccc(-c2nc(-c3ccccn3)no2)cc1	SF1 inhibitor 92.2
CCC(C)OC(=O)c1[nH]c2c(c1C)C(=O)CC(c1ccc(N(C)C)cc1)C2 (configuration not stated)	none
O=S(=O)(Nc1cccc(C(F)(F)F)c1)c1cccnc1	none
Clc1ccc(-n2ncc3c(N4CCCC4)ncnc32)cc1	SF1 inhibitor 61
COc1ccccc1OCC(=O)c1[nH]c(C)c(C(C)=O)c1C	SF1 inhibitor 50
O=C(Nc1ccc2oc(-c3ccccc3)nc2c1)c1cccnc1	none
COc1ccccc1-c1nnc(Nc2nc3c(OC)cccc3s2)o1	SF1 inhibitor 67
CCS(=O)(=O)N1CCCC(C(=O)NC2CCC(C)CC2)C1 (configuration not stated)	none
Cc1cc(F)ccc1S(=O)(=O)Nc1ccccc1C(=O)Nc1ccc2[nH]c(=O)[nH]c2c1	none
O=C(CCOc1ccccc1)Nc1ccc(S(=O)(=O)N2CCCC2)cc1	none
CN(C1CCCCC1)S(=O)(=O)c1ccc(-n2cnnn2)cc1	none
Cc1cc(-c2ccco2)n(CC(=O)NCc2ccco2)n1	none
FC(F)(F)C(F)(F)C(F)(F)c1nnc2ccc(N3CCOCC3)nn12	none
COc1cccc(C(=O)N2CCN=C2SCc2cccnc2)c1OC	none
O=C(Cn1ccsc1=NC(=O)c1ccco1)c1ccccc1	none
O=C(CCc1nc(-c2ccccc2F)no1)NCCc1ccccc1Cl	none
O=C(c1ccc(CS(=O)(=O)Cc2ccc(Cl)cc2)o1)N1CCCC1	none
CN1Cc2cc(C(=O)c3cc(Cl)cc(CSc4ncccn4)c3O)cnc2NC1=O	SF1 inhibitor 50.0

Assay outcomes (PubChem)
